This is a sample that favours compounds with a hit; in the whole collection about 3.1% have one here.
ABHD5 PLIN5 PPI – ABHD5-PLIN5 protein interaction inhibition. AID 602281. inhibition, % at 4 µM. Split G. princeps luciferase complementation, luminescence, 4 h. Q00G26+Q8WTS1. 360,000 tested, 0.78% active;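 active means inhibition above the mean inhibition across every tested compound plus 3 SD, cut at about 22% in these data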;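 further: 0% = DMSO only wells and the 100% control is not disclosed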
Target sequence (Q00G26 whole entry, looked up): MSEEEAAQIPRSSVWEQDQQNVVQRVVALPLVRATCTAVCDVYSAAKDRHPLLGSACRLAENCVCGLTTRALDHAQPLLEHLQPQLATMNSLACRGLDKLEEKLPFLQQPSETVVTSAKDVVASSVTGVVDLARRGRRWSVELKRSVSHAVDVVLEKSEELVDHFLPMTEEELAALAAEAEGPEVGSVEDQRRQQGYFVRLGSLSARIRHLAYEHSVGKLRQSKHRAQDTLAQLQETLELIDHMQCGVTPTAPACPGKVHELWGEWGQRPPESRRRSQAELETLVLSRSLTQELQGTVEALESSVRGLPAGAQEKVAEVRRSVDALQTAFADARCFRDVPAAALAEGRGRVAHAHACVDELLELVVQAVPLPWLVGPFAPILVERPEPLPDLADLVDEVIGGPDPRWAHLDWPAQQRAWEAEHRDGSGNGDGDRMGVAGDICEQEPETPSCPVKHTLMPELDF
Target sequence (Q8WTS1 whole entry, looked up): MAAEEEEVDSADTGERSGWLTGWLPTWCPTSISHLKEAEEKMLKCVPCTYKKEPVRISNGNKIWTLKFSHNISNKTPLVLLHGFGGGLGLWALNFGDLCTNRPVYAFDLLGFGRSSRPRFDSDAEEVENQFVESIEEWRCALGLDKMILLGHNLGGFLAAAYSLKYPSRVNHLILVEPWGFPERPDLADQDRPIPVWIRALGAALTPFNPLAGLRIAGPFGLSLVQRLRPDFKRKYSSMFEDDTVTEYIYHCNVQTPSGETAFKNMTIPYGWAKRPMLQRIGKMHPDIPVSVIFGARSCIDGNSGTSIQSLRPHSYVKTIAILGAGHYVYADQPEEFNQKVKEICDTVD
TRPM1 prom inh – inhibitors of MITF-driven TRPM1 promoter in melanoma cells; SK-MEL-5 TRPM1 promoter luciferase, 24 h; inhibition, % at 12.5 µM; 330,000 tested, 0.83% active;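 active means mean inhibition across replicates of 60% or more, whatever share of single replicates reaches that level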
KKLEB tox – reduces viability of KKLEB cystic fibrosis airway cells | KKLEB CF airway cells viability, ATPlite luminescence, overnight; hits give low values; cells stimulated with P. aeruginosa culture filtrate | activity change (cytotoxicity), % at 5 µM | 360,000 tested, 0.36% active | AID 602141;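 active means corrected activity change at or below -50% at 5 µM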
Peg3 prom inh – reduces Peg3 promoter-driven luciferase expression in HeLa; HeLa PEG-Prom luciferase reporter, luminescence, overnight; inhibition, % at 20 µM; 360,000 tested, 1.7% active; AID 588405;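 active means inhibition of at least 50% at 20 µM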
CF NFkB block – inhibitors of cystic fibrosis induced NF-kB. inhibition, % at 5 µM. KKLEB NF-kB-GFP reporter, PAF-induced, GFP fluorescence overnight. 360,000 tested, 0.86% active;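 active means at least 50% inhibition at 5 µM, scaled per plate between neutral and stimulator controls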;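 further: PAF is a Pseudomonas aeruginosa culture filtrate used as stimulus; plate controls were PAF-stimulated DMSO wells for no effect and unstimulated DMSO wells for full effect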
HIF-2a inh – blocks HIF-2a reporter activity | 786-0 RCC cells HIF-2a reporter, luciferase luminescence, overnight | inhibition, % at 18.8 µM | 360,000 tested, 0.72% active | AID 624352;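 active means inhibition of the luminescence signal of 40% or more relative to plate controls, in a single-dose primary screen at 18.75 µM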
* = called active by the depositor; / = no result given.

SMILES	ABHD5 PLIN5 PPI	TRPM1 prom inh	KKLEB tox	Peg3 prom inh	CF NFkB block	HIF-2a inh
CCCN1C(=O)/C(=C/c2ccccc2OCc2ccc(C(=O)O)cc2)NC1=S	1	-4	-32	8	15	10
CCC(=O)NC(c1ccccc1OC)c1ccc2cccnc2c1O (centres undefined)	3	66*	-2	47	-9	13
O=C(O)CCN1C(=O)/C(=C\c2cccc(Oc3ccccc3)c2)SC1=S	-6	-10	2	-27	-8	72*
CCCn1c(C)cc(C(=O)COc2ccc(C)nc2[N+](=O)[O-])c1C	3	-2	0	12	-4	26
Cc1ccc(S(=O)(=O)n2cnc3cc([N+](=O)[O-])ccc32)cc1C	-8	-15	-1	8	6	7
COc1cc(OC)cc(C(=O)Nc2nnc(NC(=S)Nc3ccccc3)s2)c1	5	8	15	-9	65*	-15
Cn1nnnc1SCc1ccc(C(=O)Nc2nccs2)cc1	-9	-47	16	-130	5	-198
COc1ccccc1NC(=O)c1sc2ncn(Cc3cccc(C)c3)c(=O)c2c1C	7	9	-24	13	10	8
COc1ccc(NC(=O)c2ccccc2F)cc1Cl	-3	-57	-22	-284	4	-210
CCC(C)(C)n1nnnc1CN(Cc1ccco1)Cc1cc2cc3c(cc2[nH]c1=O)OCO3	23*	-4	-1	9	8	12
NS(=O)(=O)c1ccc2c(c1)C(=NO)c1cc(S(N)(=O)=O)ccc1-2	4	12	-2	6	9	22
CCOC(=O)COc1ccc(S(=O)(=O)Nc2ccc3c(c2)OCCO3)cc1	-1	3	3	2	9	17
Cn1cc(C(=O)N/N=C/C=C/c2ccccc2)ccc1=O	2	4	14	6	-5	-3
C#CCOCCOCCOCCNc1nc(N2CCN(C(=O)CCCCCCCCCCNC(=O)Cn3cc(C[C@@H](C)O)nn3)CC2)nc(N2CCN(C(=O)CCCCCCCCCCNC(=O)[C@@H](CCC(=O)O)n3cc(CCCCCN)nn3)CC2)n1	20	6	16	-9	3	1
COc1ccc2cc(CN(Cc3ccco3)Cc3nnnn3C3CCCCC3)c(=O)[nH]c2c1	-2	-11	-2	21	-23	16
C[C@@H]1CN([C@H](C)CO)C(=O)c2cccc(NC(=O)NC3CCCCC3)c2O[C@@H]1CN(C)C(=O)Nc1ccc(C(F)(F)F)cc1	-11	29	-8	88*	-26	5
CCCCCOC(=O)c1c(N)n(CCOC)c2nc3ccccc3nc12	-9	61*	-7	19	-20	-15
Cc1ccc(COc2ccc(/C=N/NC(=O)c3ccc(CN4CCOCC4)cc3)cc2)cc1	-4	3	-21	-141	-11	-51
Clc1cc(Br)ccc1OCCCNCc1ccccc1	22*	-5	-16	56*	21	-76
COc1cc(/C=C/C(=O)OCC(=O)c2c(N)n(C)c(=O)n(C)c2=O)ccc1OC(F)F	0	-3	4	-9	-2	-4
C[C@@H]1CN([C@@H](C)CO)C(=O)Cc2cc(NC(=O)Nc3ccc(F)cc3)ccc2O[C@@H]1CN(C)Cc1ccc(Cl)c(Cl)c1	-19	20	-20	85*	52*	-39
COc1ccc(C(C(=O)NC(C)C)N(C(=O)CCC(=O)Nc2nccs2)c2ccccc2F)cc1 (centres undefined)	8	-4	8	-5	9	16
COc1ccc(S(=O)(=O)Nc2ccccc2OC)cc1NC(=O)c1cc2ccccc2oc1=O	1	-87	-55*	-131	58*	-189
O=C(Nc1ccc(S(=O)(=O)N2CCOCC2)cc1)c1cccs1	-1	2	-5	2	13	-5
COc1ccc([C@@H]2C[C@H]3CN(c4ccccc4)C(=O)[C@]34CCCN24)c(OC)c1OC	0	-12	-8	-2	5	19
SMILES	ABHD5 PLIN5 PPI	TRPM1 prom inh	KKLEB tox	Peg3 prom inh	CF NFkB block	HIF-2a inh
C[n+]1c(/C=C/c2ccc(O)cc2)ccc2ccccc21	-5	-29	15	-244	-49	-75
O=C(/C=C/c1ccccc1)CC(=O)c1ccccc1O	7	-62	15	-210	-54	-243
CC1(C)C2CC[C@]3(C)C(CC=C4[C@@H]5C[C@@](C)(CO)[C@@H](O)C[C@]5(C(=O)O)CC[C@]43C)[C@@]2(C)CC[C@@H]1O (some centres undefined)	7	/	6	13	-25	4
O=C(c1ccc2c(Cl)c3c(nc2c1)CCCC3)N1CCN(c2ccc(F)cc2)CC1	11	10	-14	35	29	7
COc1ccc(/C=C2\SC(=S)N(CCC(=O)NCCc3ccc(O)cc3)C2=O)cc1	-2	6	3	102*	7	58*
COc1cccc(/C=N/NC(=O)c2c(C)nc3ccc(Br)cn23)c1O	0	67*	-10	49	16	-20
COc1cc(C=C2Cc3ccccc3C2=O)cc(OC)c1OC	22*	/	-12	-10	-22	-28
O=C(c1ccc(Cl)cc1)c1c[nH]c(C(=O)C(Cl)(Cl)Cl)c1	0	-9	2	58*	-3	-7
Cc1cc(NC(=O)CCS(=O)(=O)c2nc(-c3ccccc3)cc(C(F)(F)F)n2)no1	42*	85*	-33	106*	76*	65*
CSC(=S)NN=C(C)c1cccc(C)n1	-6	74*	-10	35	76*	-15
O=c1c2cc(F)ccc2sn1-c1ccccc1	99*	2	-17	-22	44	-125
CCCCN(C)C(=O)c1ccc(Nc2nc(C(N)Cc3ccccc3)cs2)nc1 (centres undefined)	8	/	-12	40	36	2
C(=C\c1ccccc1)/CN1CCN(C(c2cccc3ccccc23)c2nnnn2C2CCCC2)CC1 (centres undefined)	8	/	-15	-11	22	-11
O=C(NCCCNC(=O)c1cc(Cl)ccc1Cl)c1ccco1	4	6	-1	-8	8	16
O=C(Nc1cccc(-c2cn3ccccc3n2)c1)c1cc2ccccc2oc1=O	2	49	-7	73*	4	-89
COc1ccc(C(=O)N/N=C/c2cc(Br)ccc2O)cc1OC	-8	66*	2	48	10	-7
Cn1c(NCc2ccccc2)nc2c1c(=O)n(Cc1ccccc1)c(=O)n2C	-5	6	-6	27	9	32
Cc1ccc(C)c(S(=O)(=O)N(C)C2CCS(=O)(=O)C2)c1 (centres undefined)	5	-6	1	0	-14	16
Cc1ccc(-c2nc(N=Nc3ccc(O)cc3)n[nH]2)cc1	5	-8	29	68*	6	-160
c1ccc2c(c1)CCN(c1nc3cc4c(cc3s1)OCCO4)C2	6	56	-52*	40	-5	47*
